# Test system: Salmonella enterica serovar Typhimurium 14028s
# Experiment: approximate change in surviving CFU after surface colonization relative to water-only control (log10 CFU/mL change); higher = more surviving bacteria (less inhibition of surface colonization)
# Details: not stated (Biolog proprietary concentration), surface: plastic 96-well plate, 20-24 h at 25 °C
smiles,measurement,setting,value
O=C(CO)[C@@H](O)[C@H](O)[C@H](O)CO [D-Fructose],approximate change in surviving CFU (log10),"Biolog plate: PM1, Biolog well: C7",2.4
CO[C@H]1O[C@H](CO)[C@H](O)[C@H](O)[C@H]1O [a-Methyl-D-Galactoside],approximate change in surviving CFU (log10),"Biolog plate: PM1, Biolog well: D8",1.72
CO[C@@H]1O[C@H](CO)[C@@H](O)[C@H](O)[C@H]1O [B-Methyl-D-Glucoside],approximate change in surviving CFU (log10),"Biolog plate: PM1, Biolog well: E8",1.33
OC[C@H]1O[C@H](O[C@H]2[C@H](O)[C@@H](O)[C@@H](O[C@H]3[C@H](O)[C@@H](O)[C@@H](O)O[C@@H]3CO)O[C@@H]2CO)[C@H](O)[C@@H](O)[C@@H]1O [Maltotriose],approximate change in surviving CFU (log10),"Biolog plate: PM1, Biolog well: E10",1.82
O=C(O)/C=C/C(=O)O [Fumaric Acid],approximate change in surviving CFU (log10),"Biolog plate: PM1, Biolog well: F5",0.88
O=C(O)CC(Br)C(=O)O (stereo not given) [Bromo Succinic Acid],approximate change in surviving CFU (log10),"Biolog plate: PM1, Biolog well: F6",-0.901
O=C(O)CC(CC(=O)O)C(=O)O [Tricarballylic Acid],approximate change in surviving CFU (log10),"Biolog plate: PM1, Biolog well: G2",1.05
O=C(O)C[C@H](O)C(=O)O [L-Malic Acid],approximate change in surviving CFU (log10),"Biolog plate: PM1, Biolog well: G12",1.01
O=C(O)[C@H]1O[C@@H](O)[C@H](O)[C@@H](O)[C@H]1O [Pectin],approximate change in surviving CFU (log10),"Biolog plate: PM2, Biolog well: A12",-0.343
OC[C@H]1O[C@@](CO)(O[C@H]2O[C@H](CO)[C@@H](O)[C@H](O)[C@H]2O)[C@@H](O[C@H]2O[C@H](CO)[C@@H](O)[C@H](O)[C@H]2O)[C@@H]1O [D-Melezitose],approximate change in surviving CFU (log10),"Biolog plate: PM2, Biolog well: C4",1.16
OC[C@@H](O)[C@H](O)[C@@H](O)CO [Xylitol],approximate change in surviving CFU (log10),"Biolog plate: PM2, Biolog well: D8",1.01
CC(O)(CC(=O)O)C(=O)O (stereo not given) [Citramalic Acid],approximate change in surviving CFU (log10),"Biolog plate: PM2, Biolog well: E4",0.687
O=C(O)c1ccc(O)cc1 [4-Hydroxy Benzoic Acid],approximate change in surviving CFU (log10),"Biolog plate: PM2, Biolog well: E7",-0.58
O=C(CO)[C@@H](O)[C@H](O)[C@@H](O)C(=O)O [5-Keto-D-Gluconic Acid],approximate change in surviving CFU (log10),"Biolog plate: PM2, Biolog well: E12",0.708
O=C(O)CC(=O)O [Malonic Acid],approximate change in surviving CFU (log10),"Biolog plate: PM2, Biolog well: F2",0.0859
